The record followed here is PubChem BioAssay AID1377 (University of Pittsburgh Molecular Library Screening Center, 2008).

In all, about 220,000 compounds went through this assay and about 830 (0.38%) were called active.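 The calls were made as follows: active = activation, scaled between plate controls, above about 75% (limit read from the data); inactive = activation under that limit.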 The list comes from a sample in which actives are over-represented; it also holds similar structures and randomly drawn compounds.

A short description of the experiment: inhibitors of zVAD-triggered necroptosis, primary screen, L929 cells (AID 1377).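 Also: 0% = zVAD with DMSO and 100% = DMSO alone without zVAD.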 Particulars: ATP luminescence, 24 h, at 10 µM, with zVAD 60 µM, active compounds read high.
For `CN1CCN(/N=C/c2c[nH]c3ccccc23)CC1`, the viability rescue was -0.46% (inactive).

Turning to `COC(=O)N1C(c2ccccc2)C1c1ccccc1` (stereo not given), the viability rescue was 83.8% (active). For the molecule `CCCC[N+]1(C)C2CC(OC(=O)C(CO)c3ccccc3)CC1C1OC12` (stereo not given), the viability rescue is -0.33% (inactive). Regarding `COC(=O)C(c1ccccc1)N1CCCCCC1` (stereo not given), the viability rescue is 0.41% (inactive). In the case of `CC1C2Cn3c(nc4ccccc43)C1N(C)O2` (stereo not given), the viability rescue is 0.4% (inactive).
